14-3-3g Raf: modulators of 14-3-3 gamma protein binding, primary screen, biochemical, fluorescence polarization; 160,000 tested, 0.19% active; FP, 14-3-3gamma / TMR-pS259-Raf peptide binding; inhibition, % at 40 µM; in the data active = inhibition above about 30%
Target sequence (P61981 whole entry, looked up): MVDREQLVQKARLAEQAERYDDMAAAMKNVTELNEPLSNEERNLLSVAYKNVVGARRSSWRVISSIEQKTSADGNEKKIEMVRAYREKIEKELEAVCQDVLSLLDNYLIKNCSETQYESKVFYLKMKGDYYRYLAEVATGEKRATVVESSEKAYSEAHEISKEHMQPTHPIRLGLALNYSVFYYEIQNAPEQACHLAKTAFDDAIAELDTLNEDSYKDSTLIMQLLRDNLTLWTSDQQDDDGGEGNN
A number is an active result; . = inactive; + = active, no number. Shown is part of a subset that was picked to be rich in hits.

SMILES | 14-3-3g Raf
Cc1nc(N=Nc2ccc(S(=O)(=O)O)cc2S(=O)(=O)O)c(COP(=O)(O)O)c(C=O)c1O | 35
Cc1cc(NC(=O)c2ccc(Br)cc2)ccc1I | .
CC(C)OCCCNC(=O)c1cn(C2CCCC2)c(=O)c2c1c1ccccc1n2C | .
O=C(C1CCCN(S(=O)(=O)c2cccs2)C1)N1CCN(c2ccccc2)CC1 (centres undefined) | .
Cc1ccc(NC(=O)c2c(O)c3ccccc3[nH]c2=O)cc1 | .
Nc1cc(-c2ccco2)no1 | .
CNC(=O)C(Sc1ccccc1)c1ccccc1 (centres undefined) | 125
O=C(O)c1cc(N2Cc3ccccc3C2)ccc1O | 81
COc1ccc(-c2nc(CSCC(=O)NCC3CCCO3)c(C)o2)cc1OC (centres undefined) | .
CCCn1cnc2sc(C(=O)Nc3ccc(C)cc3)c(C)c2c1=O | .
COc1ccc2c(c1)C=CC1(O2)N(C)c2ccccc2C1(C)C (centres undefined) | .
Cc1cc(NS(=O)(=O)c2ccc(NC(=O)CCN3C(=O)c4ccccc4C3=O)cc2)no1 | .
CC(C(=O)NC1CCCCC1)N1C(=O)c2ccccc2C1=O (centres undefined) | .
COc1ccc2cc3cc(C(=O)NC(C)CCc4ccccc4)oc3nc2c1 (centres undefined) | 145
COc1ccc(-c2ccc3c(N)c(C(=O)Nc4ccc5c(c4)OCCO5)sc3n2)cc1 | .
CCC(C)OC(=O)C1=C(C)NC2=C(C(=O)CC(c3ccccc3)C2)C1c1cc(OC)c(OC)cc1Br (centres undefined) | 39
CCN(CC)C(=O)c1ccc2c(c1NCCO)C(=O)c1ccccc1C2=O | .
Cc1ccc(CNC(=O)c2ccc3c(c2)N(Cc2ccc(Cl)cc2)C(=O)CS3)cc1 | .
CCCCNC(=O)C1c2ccccc2C(=O)N(C)C1c1ccc(OC)cc1 (centres undefined) | .
Cc1c(C(=O)NCc2ccco2)oc2ccc(S(=O)(=O)N3CCOCC3)cc12 | .
O=C(NCCN1CCOCC1)c1cccn2c(=O)c3cc4ccccc4cc3nc12 | .
CCN(C(=O)c1cc2cc3ccc(OC)cc3nc2o1)c1cc(C)ccc1C | .
O=S(=O)(Nc1ccc(Cl)c(C(F)(F)F)c1)c1ccc(NS(=O)(=O)c2ccc3c(c2)OCCO3)cc1 | .
Cc1ccc(CC(=O)Nc2ccc3nc(N4CCCCC4)cc(C)c3c2)cc1 | .
O=C(O)c1c[nH]c2ccc(S(=O)(=O)N3CCCCC3c3cccnc3)cc2c1=O (centres undefined) | 57
SMILES | 14-3-3g Raf
N#Cc1c(N=Cc2cc([N+](=O)[O-])ccc2O)sc2c1CCCC2 | .
COc1ccc(OC)c(C2C3CN(C(C)C)CC=C3C(C#N)=C(N)C2(C#N)C#N)c1 (centres undefined) | .
O=C(NC(N1CCCCC1c1cccnc1)(C(F)(F)F)C(F)(F)F)c1ccccc1Cl (centres undefined) | .
O=C(c1sc2ccccc2c1Cl)N1CCN(CCN2C(=O)c3cccc4cccc(c34)C2=O)CC1 | .
COc1cccc(NC(=O)c2ccc([N+](=O)[O-])o2)c1 | .
N#Cc1c(N=Cc2cc([N+](=O)[O-])ccc2Cl)sc2c1CCCC2 | .
CCOC(=O)c1ccc(NC(=O)c2oc(=O)c3ccccc3c2-c2ccc(C)cc2)cc1 | .
Cc1ccccc1N=c1oc2ccccc2cc1C(=O)Nc1ccccc1 | .
CC1CCc2cc(F)ccc2N1C(=O)c1cc2nc(-c3ccco3)cc(C(F)(F)Cl)n2n1 (centres undefined) | .
CCOc1ccc(NC(=O)CCCC2=NS(=O)(=O)c3ccccc3N2)cc1 | .
CCC(=O)Nc1ccc(S(=O)(=O)Nc2cc(C)on2)cc1 | .
C=CCc1cccc(C=Nc2cc(Br)ccc2O)c1O | 43
O=[N+]([O-])c1cc(S(=O)(=O)C(Cl)(Cl)Br)ccc1NC1CCCCC1 | .
CCOc1ccc(S(=O)(=O)N2CCSC2c2ccccc2OC)cc1 (centres undefined) | .
COc1ccc(C(C)=O)cc1CSc1nc2cc(C(=O)NCc3ccco3)ccc2c2nc3ccccc3n12 | .
COc1ccc(C2=C(CN(C)C)C(c3ccccc3)c3ccccc3O2)cc1OC (centres undefined) | .
CCOc1ccc(C=Nc2cc([N+](=O)[O-])ccc2C)c(O)c1 | +
COc1ccc(N2CCN(CCNC(=O)c3cccn4c(=O)c5cc6ccccc6cc5nc34)CC2)cc1 | 179
CCOC(=O)Cn1cc(C(=O)C2CC2)c2ccccc21 | .
CCC(=O)OCCNc1ccc2noc3c2c1C(=O)c1ccccc1-3 | 141
CN1C(=O)c2cccc(NCCCCN3C(=O)c4ccccc4C3=O)c2C1=O | .
CCOc1cc(C2c3c(-c4ccc(OC)cc4)n[nH]c3C(=O)N2c2ccc(Br)cc2)ccc1O (centres undefined) | .
Cc1ccc2cc3cc(C(=O)N4CCN(C5CCCCC5)CC4)oc3nc2c1 | .
